TRPML1 ag: agonists of human TRPML1 channel. Q9GZU1. TRPML1-expressing cells, Ca2+ dye fluorescence, FDSS. activation, % (test concentration not listed). 410,000 compounds, 0.12% hits; in the data active = activation above about 50%; inconclusive = mostly about 30% to 49%
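TRPML1-DL cells, Tet-induced overnight (~16 h, 37 degrees C), loaded 45-90 min at room temperature with Ca8 no-wash calcium dye plus quencher. FDSS fluorescence: 10 s baseline, compound pin-transfer, 110 s agonist read, then EC80 54-4 (4uM final) and 110 s antagonist read.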
D3 ag: agonists of human D3 dopamine receptor | 410,000 compounds, 0.58% hits | D3R DiscoveRx beta-arrestin cells, luminescence, 90 min | AID 652048 | max activation, %; in the data active = max activation above about 30%
Target sequence (P35462 whole entry, looked up): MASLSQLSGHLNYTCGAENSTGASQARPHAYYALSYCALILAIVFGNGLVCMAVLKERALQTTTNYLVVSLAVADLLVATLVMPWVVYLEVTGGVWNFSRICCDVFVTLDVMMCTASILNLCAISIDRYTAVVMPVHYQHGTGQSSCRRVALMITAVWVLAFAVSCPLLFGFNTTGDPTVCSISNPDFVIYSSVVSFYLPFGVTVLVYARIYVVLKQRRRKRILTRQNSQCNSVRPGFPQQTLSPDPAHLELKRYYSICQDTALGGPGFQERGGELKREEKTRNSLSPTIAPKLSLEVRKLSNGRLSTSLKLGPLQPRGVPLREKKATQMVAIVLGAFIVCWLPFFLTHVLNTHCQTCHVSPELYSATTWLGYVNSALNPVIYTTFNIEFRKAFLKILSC
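Cells at 1500/well, incubated overnight, then treated with pinned compounds (dopamine as control) for 90 min at 37 degrees C. DiscoveRx reagent added for 30 - 60 minutes at room temperature; luminescence read.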
TRPML1 blocker: inhibitors of human TRPML1 channel; Q9GZU1; TRPML1-inducible cells, Ca2+ dye fluorescence, FDSS; hits give low values; inhibition of EC80 agonist-evoked calcium signal; activity change, negative = inhibition, % (concentration not given with the values); 390,000 compounds, 0.02% hits; AID 624415; in the data active = activity change below about -50%; inconclusive = between about -30% and that limit;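 note: stimulus is agonist 54-4 at its EC80 concentration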
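Calcium fluorescence in TRPML1-DL cells induced overnight with Tet: a 110 s read after compound pin addition, then a 110 s antagonist read after challenge with 54-4 at 4 uM final (EC80).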
D3 antag: antagonists of human D3 dopamine receptor. D3R cells, DiscoveRx beta-arrestin luminescence, antagonist mode; hits give low values. max response, negative = inhibition, %. 360,000 compounds, 2.5% hits. AID 652054; in the data active = max response below about -50%; inconclusive = no clear call, values can overlap the other calls
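Cells expressing the human receptor were seeded at 1500 cells/well, incubated overnight at 37 degrees C in 5% CO2, then exposed to library compounds with dopamine controls for 90 minutes at 37 degrees C before luminescent detection.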
Each line names hits and unclear results; the compound was inactive in the other large screens; ! = repeats disagree. Shown are actives, neighbours in structure and some others; about 2.9% of the full set was active somewhere.

COc1cnc(-c2ccccn2)nc1Sc1c(Cl)cccc1Cl	D3 antag -65
c1cnc2[nH]ccc2c1	none (no result: D3 ag, TRPML1 blocker, D3 antag)
CC(Oc1ccc(Cl)cc1Cl)C(=O)Nc1cccnc1 (stereo not given)	D3 antag -53
N#Cc1nc(COc2cccc(Cl)c2)oc1NCCc1ccccc1	none (no result: D3 antag)
C=C1C=C(C(F)F)n2ncc(C(=O)NC(C)CC)c2N1 (stereo not given)	none (no result: D3 ag, TRPML1 blocker, D3 antag)
CC1CN(CCCSc2ccc(Cl)cc2)CC(C)O1 (stereo not given)	D3 antag -71
COc1cccc(OC)c1OCCN1CCN(C(c2ccccc2)c2ccccc2)CC1	D3 antag -109
COc1cccc(/C(O)=C2\C(=O)C(=O)N(c3ccccn3)C2c2ccccc2OC)c1 (stereo not given)	D3 antag -51
O=C(Cc1ccc(OCCC2CCCCC2)cc1)NO	none (no result: D3 ag, TRPML1 blocker, D3 antag)
c1ccc2c(c1)CCN(c1ncnc3c1[nH]c1ccccc13)C2	D3 antag -53
COc1ccc(N2C(=O)CSC23C(=O)N(CC(=O)NC2CCCCC2)c2ccccc23)cc1 (stereo not given)	none (no result: D3 antag)
CC(=O)Oc1ccc2oc(/C=C/N(C)C)c([N+](=O)[O-])c2c1	D3 antag -80
CCOc1ccc(-n2c(=S)sc3c(=O)[nH]c(SCC(=O)NC4CCCCC4)nc32)cc1	none
Cc1ccccc1C(NC(=O)C1CCN(Cc2ccc(Oc3ccccc3)cc2)CC1)c1ccsc1 (stereo not given)	D3 antag -56 (no result: TRPML1 blocker)
Cc1ccc(NC(=O)N2CCC(C(=O)c3ccc(F)cc3)CC2)cc1	none
CCO[C@@H]1OC(C(=O)N2CCN(Cc3ccc4c(c3)OCO4)CC2)=C[C@H](c2ccc(Br)cc2)[C@H]1CCCO	D3 antag -98
CCOc1ccc(C(=O)NCCN2CCCC2)cc1	D3 antag -58.4
CN(C)CCN1CCN(C2CN(Cc3cn(Cc4ccc(C(F)(F)F)cc4)nn3)S(=O)(=O)C2)CC1 (stereo not given)	D3 antag inconclusive (no result: TRPML1 blocker)
COc1ccc(C(CNC(=O)c2oc3ccc(Br)cc3c2C)N2CCCCC2)cc1 (stereo not given)	D3 antag -76
Cc1cc(C)cc(-n2nnc(-c3nc(-c4ccccc4F)no3)c2C)c1	none (no result: D3 antag)
CC(C)(C)n1ncc2c(=O)n(Cc3ccc(F)c(F)c3F)cnc21	none (no result: D3 ag, D3 antag)
Cc1ccc(CN2CCN(/N=C/c3ccc(O)c(O)c3)CC2)cc1	D3 antag -64
Cc1oc(-c2ccccc2)cc1C(=O)NC1CCN(Cc2ccccc2)CC1	D3 antag -82
O=C(C[n+]1ccc2ccccc2c1)Nc1cc(C(F)(F)F)ccc1Cl	D3 antag -68.0
O=[N+]([O-])c1cnc(Nc2ccccc2)nc1Nc1ccccc1	D3 antag -83
Cn1c(N)c(C(=O)COC(=O)c2ccccc2C(=O)c2ccccc2)c(=O)n(C)c1=O	none
COc1ccccc1N1CCN(CCCNC(=O)C2CCCN(c3ncnc4c3nc3n4CCCCC3)C2)CC1 (stereo not given)	D3 antag -104
O=C(NCCc1cccc(Cl)c1)c1ccc(OC2CCN(Cc3ccccn3)CC2)cc1	D3 antag -59
Cc1nn(CCC(=O)NCc2ccc(N(C)C)cc2)c(=O)c2nn(-c3ccccc3)c(C)c12	none
COc1ccc(C)cc1NC(=O)C1CCN(S(=O)(=O)c2c(C)noc2C)CC1	D3 ag 40
Cc1ccc(F)cc1NC(=O)c1c(-c2ccccc2)noc1C	D3 antag -50
COc1cc2nc(N3CCOCC3)nc(NC3CCN(Cc4ccccc4)CC3)c2cc1OC	none (no result: D3 ag, TRPML1 blocker, D3 antag)
Oc1c(C(Nc2cccc(C(F)(F)F)c2)c2ccncc2)ccc2cccnc12 (stereo not given)	D3 antag -54
Cc1ccc2c(c1)N(C(=O)N1CCC(C(=O)NCCC3=CCCCC3)CC1)CC(C)O2 (stereo not given)	none (no result: D3 antag)
CS(=O)(=O)c1ccc(C(=O)OCC(=O)NC(=O)NC2CCCCC2)cc1[N+](=O)[O-]	none (no result: D3 ag, TRPML1 blocker, D3 antag)
O=C(NCCN1CCOCC1)c1ccc(Cl)cc1	D3 antag -68.8
O=C(CCNC(=O)Cn1ccc2ccccc2c1=O)NCCCN1CCN(c2ccc(F)cc2)CC1	D3 antag inconclusive
CC(c1ccco1)N(C(=O)C12CC3CC(CC(C)(C3)C1)C2)c1ccccn1 (stereo not given)	D3 antag -58
CCC1CCc2sc(C(=O)NCC(c3ccc(OC)cc3)N3CCCC3)cc2C1 (stereo not given)	D3 antag -89
COCCn1c(=O)c2c(nc3n2CCCN3CCc2ccccc2)n(C)c1=O	D3 ag 102
Cc1ccc(C(=O)Nc2ccc3nc(SCC(=O)N4CCCc5ccccc54)sc3c2)cc1	none (no result: D3 antag)
C=CCc1cc(OC)ccc1OCCN(C)Cc1ccccc1	D3 antag -59
CCCn1c(C)cc(-c2csc(N)n2)c1C	none
Cc1ccc(NC(=O)c2cc3c([nH]c2=O)CC(C)(C)CC3=O)cc1	none (no result: D3 ag, TRPML1 blocker, D3 antag)
CCc1cccc(NC(=O)CCS(=O)(=O)c2cc3c4c(c2)CCN4C(=O)CC3)c1	none (no result: D3 antag)
CCOC(=O)C1=CN(Cc2cccc(F)c2)S(=O)(=O)N(CC)C1c1ccc(C(F)(F)F)cc1 (stereo not given)	D3 antag -55
O=C(N/N=C/c1sc(N2CCOCC2)nc1-c1ccccc1)c1ccccc1Cl	none
CN(C)CC/C=C1/c2ccc(F)cc2Sc2ccc(Cl)cc21	D3 antag -84
CC(C)(CO)[C@@H](O)C(=O)NCCCC(=O)O	none (no result: TRPML1 ag, TRPML1 blocker, D3 antag)
O=C(N/N=C/c1cc([N+](=O)[O-])ccc1O)C12CC3CC(CC(C3)C1)C2	D3 antag -93
O=c1[nH]c(CS(=O)(=O)c2ccccc2)nc2ccccc12	D3 antag inconclusive
O=C(COc1ccc(F)cc1Br)Nc1ccccc1N1CCOCC1	TRPML1 ag 71
Cc1ccccc1CC(=O)NC1CCN(Cc2ccccc2)CC1	none
COC(=O)c1sccc1NC(=O)Nc1ccc(C)cc1	D3 ag 55
CN(CCOc1ccc(Cl)c(Cl)c1)Cc1ccccc1	D3 antag -93
O=C(Cn1c(-c2cccs2)cc2cc(F)ccc21)NCCCN1CCN(c2ccccc2F)CC1	none (no result: D3 antag)
Cc1ccc(NC(=S)NNc2ncc(C(F)(F)F)cc2Cl)cc1	D3 antag -68
CCCC(=O)O[C@]1(C(=O)COC(=O)CC)CC[C@H]2[C@@H]3CCC4=CC(=O)CC[C@]4(C)[C@H]3[C@@H](O)C[C@@]21C	none (no result: TRPML1 ag, TRPML1 blocker, D3 antag)
Cc1nc([N+](=O)[O-])c(Br)n1CC(=O)c1ccc(Cl)cc1	none
O=C(Nc1cccc2ccccc12)c1ccc([N+](=O)[O-])o1	none
O=C(CC(=O)c1ccccc1)Nc1cc(C(F)(F)F)ccc1Cl	none
N#Cc1c(NC(=O)Cn2cnc3ccccc3c2=O)oc(-c2ccccc2)c1-c1ccccc1	D3 antag -61
COc1ccc(N2CCN(CCCNC(=O)Nc3ccccc3)CC2)cc1	none
Cc1cc(C)c(C(=O)CC(=O)c2ccccc2Cl)c(O)c1	D3 antag -64
Cc1ccc(C)c(NC(=O)Cn2cc(S(=O)(=O)N3CCCC3)c(S(=O)(=O)N3CCCC3)c2)c1	none (no result: D3 antag)
O=C(NCc1ccccc1)c1cc(C2CCCN(S(=O)(=O)c3cccs3)C2)on1 (stereo not given)	D3 antag -68 (no result: TRPML1 blocker)
Cc1c(C)n(C)c2ccc(C(=O)NCCCN3CCCC3)cc12	none
Cc1ccccc1NC(=O)c1ccc(Nc2c([N+](=O)[O-])cc([N+](=O)[O-])c3ccccc23)cc1	D3 antag -71
COc1ccc(-c2cc(C(=O)NCCN3CCOCC3)c3ccccc3n2)c(OC)c1	D3 antag -55
CCCCn1c(SCC(=O)O)nc2ccccc21	D3 antag -80
Oc1ccccc1CNc1nc2ccccc2n1CCN1CCCCC1	D3 antag -74
COc1ccc(C(=O)C2CCCN(Cc3c[nH]c4ccccc34)C2)c(OC)c1 (stereo not given)	D3 antag -96
Cc1ccc2c(c1)c(=O)c(S(=O)(=O)c1ccc(C)c(C)c1)cn2CC(=O)Nc1ccccc1	D3 ag 38 (no result: D3 antag)
